Laboratory results: PubChem BioAssay (Tox21)
Records with an inconclusive call do not appear. Where a call stands in place of a potency, no number is given. Active and inactive are the calls of the source. Calls follow the shape of the dose curve; as a rule, active = well fitted activation curve with a large enough effect in the signal ratio in the repeat runs (not every such curve was filed as active); inconclusive = weak or mixed curves; inactive = flat fitted curve, though single readings scatter; the % refers to the signal ratio.

Test: p53 small molecule agonists, cell-based qHTS assay (AID 1963582)
Settings: HCT-116 p53RE-bla reporter, beta-lactamase FRET ratio, 16 h; series mostly up to 66 µM
Description: National Center for Advancing Translational Sciences [NCATS]
Division of Preclinical Innovation [DPI]
U.S. Environmental Protection Agency [EPA]
National Institutes of Environmental Health Sciences [NIEHS]
National Toxicology Program [NTP]
U.S. Food and Drug Administration [FDA]
p53, a tumor suppressor protein, is activated following cellular insult, including DNA damage and other cellular stresses. The activation of p53 regulates cell fate by inducing DNA repair, cell cycle arrest, apoptosis, or cellular senescence. The activation of p53, therefore, is a good indicator of DNA damage and other cellular stresses. […] The activation of the reporter gene under culture conditions can be detected by fluorescence intensity. This cell line was used to screen the Tox21 10K compound library in a 1536-well plate format and to identify agonists that activate the p53 signaling pathway.
Tox21 Assay Protocol Summary:
The p53RE-bla cells were dispensed at 4,000 cells/5 ul/well in 1536-well black wall/clear bottom plates using a Multidrop dispenser. After the assay plates were incubated at a 37 C/5% CO2 incubator for 5 hours, 23 nL of compounds dissolved in DMSO, positive controls or DMSO only was transferred to the assay plate by a pin tool. The plates were incubated at 37 C for 16 hours. After 1 uL of LiveBLAzerTM B/G FRET substrate was added using a Flying Reagent Dispenser, the plates were incubated at room temperature for 2 hours, and fluorescence intensity was measured by an Envision plate reader.
Potency is read from the fitted curve at half-maximal effect.

| SMILES | Potency | activation |
| --- | --- | --- |
| CCCCCCCCCCCCCCCCN | inactive | – |
| CC1(C)C(=O)N(Br)C(=O)N1Br | inactive | – |
| CC1=C(C(=O)O)N2C(=O)[C@@H](NC(=O)[C@H](N)c3ccccc3)[C@H]2SC1 | inactive | – |
| CCc1cc(C(C)(C)C)c(O)c(C(C)(C)C)c1 | inactive | – |
| CCN(Cc1cccc(S(=O)(=O)O)c1)c1ccc(C(=C2C=CC(=[N+](CC)Cc3cccc(S(=O)(=O)O)c3)C=C2)c2ccccc2S(=O)(=O)[O-])cc1 | inactive | – |
| Cc1ccc(Cl)c(N)c1Cl | inactive | – |
| OCCCS | inactive | – |
| CC1=C(C/C=C(\C)CCC[C@H](C)CCC[C@H](C)CCCC(C)C)C(=O)c2ccccc2C1=O | inactive | – |
| CC(=O)CC(=O)Nc1ccc(S(=O)(=O)O)cc1 | inactive | – |
| CCc1ccc(O)c(C(C)(C)C)c1 | inactive | – |
| C#CCN(C)CCCOc1ccc(Cl)cc1Cl | inactive | – |
| O=C(/C=C/c1ccc(O)c(O)c1)O[C@@H](C(=O)O)[C@@H](OC(=O)/C=C/c1ccc(O)c(O)c1)C(=O)O | inactive | – |
| C[C@]12CCC(=O)C=C1C=C[C@@H]1[C@@H]2CC[C@@]2(C)[C@H]1CC[C@@]21CCC(=O)O1 | inactive | – |
| CCC(Cl)CCC(Cl)C(Cl)CC(Cl)C(Cl)C(Cl)CCl (stereo not given) | inactive | – |
| CCCCC/C(=C\c1ccccc1)CO | inactive | – |
| COc1cc([C@@H]2c3cc4c(cc3[C@@H](O[C@@H]3O[C@@H]5CO[C@@H](C)O[C@H]5[C@H](O)[C@H]3O)[C@H]3COC(=O)[C@H]23)OCO4)cc(OC)c1O | 1.14 µM (active) | – |
| O=S(=O)(O)c1cc(S(=O)(=O)O)c2ccc3c(S(=O)(=O)O)cc(S(=O)(=O)O)c4ccc1c2c43 | – | 4.26% [at 13.5 µM] (inactive) |
| CC(C)c1ccc2c(c1)CC[C@H]1[C@](C)(CN)CCC[C@]21C | inactive | – |
| C=C[Si]1(C)O[Si](C)(C=C)O[Si](C)(C=C)O[Si](C)(C=C)O1 (stereo not given) | inactive | – |
| O=C(NOCC1CC1)c1ccc(F)c(F)c1Nc1ccc(I)cc1Cl | 19.9 µM (active) | – |

| SMILES | Potency | activation |
| --- | --- | --- |
| CCCCCCCCCCCCCOS(=O)(=O)O | inactive | – |
| CCCCNC1CC(C)(C)NC(C)(C)C1 | inactive | – |
| CCOCN(C(=O)CS(=O)(=O)O)c1c(C)cccc1CC | inactive | – |
| C=C[Si](OC(C)=O)(OC(C)=O)OC(C)=O | inactive | – |
| C=Cc1ccc(S(=O)(=O)O)cc1 | inactive | – |
| c1ccc2sc(SSc3nc4ccccc4s3)nc2c1 | – | 0.366% [at 13.5 µM] (inactive) |
| O=S(=O)(O)c1cc(Cl)c(Cl)cc1Cl | inactive | – |
| CCCCCCNC(=O)n1cc(F)c(=O)[nH]c1=O | 5 µM (active) | – |
| Nc1nnc(-c2ccc([N+](=O)[O-])o2)o1 | inactive | – |
| O=C(CCCN1CCN(c2ccc(F)cc2)CC1)NC1c2ccccc2CSc2ccccc21 (stereo not given) | inactive | – |
| O=[N+]([O-])c1cc(N(CCO)CCO)ccc1NCCO | inactive | – |
| c1ccc(C[n+]2cccc3ccccc32)cc1 | inactive | – |
| CCCCCC1Nc2cc(C(F)(F)F)c(S(N)(=O)=O)cc2S(=O)(=O)N1 (stereo not given) | inactive | – |
| CCCCCCCCCCCCCCC[C@H](O)[C@@H](N)CO | inactive | – |
| O=C(NCc1ncc(C(F)(F)F)cc1Cl)c1c(Cl)cccc1Cl | inactive | – |
| O=C(CS)OCCOC(=O)CS | inactive | – |
| CN1CCN(c2cc3c(nn2)Oc2ccccc2N3C)CC1 | – | 6.54% [at 13.5 µM] (inactive) |
| CC(=O)c1ccc(OCC(=O)N2CCCCC2)cc1 | inactive | – |
| CC(=O)NCCCS(=O)(=O)O | inactive | – |
| CCCCN | inactive | – |
